Out of some 72,000 compounds screened, about 710 (0.99%) were called active. Roughly 7% stayed inconclusive and do not appear here. Calls come from the whole dose curve; as a rule, active = well fitted inhibition curve with a large enough effect; inconclusive = small, poorly fitted or top-dose-only effect; inactive = no such curve, though single readings can be large or run the other way. The list comes from a sample in which actives are over-represented; it also holds similar structures and randomly drawn compounds. Where a call stands in place of a potency, no number is given.
assay: qHTS Assay for Inhibitors of the ERK Signaling Pathway using a Homogeneous Screening Assay; settings: HEK293-V1b, vasopressin-stimulated pERK AlphaScreen; series mostly up to 57.5 µM; note: nearly all actives have a fitted effect of over 55% in size
Procedure, shortened: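 HEK293 cells stably expressing V1b receptor, seeded overnight in 1% FBS, were treated with compounds for 30 min at 37C, then stimulated 5 min with 25 nM vasopressin; phospho-ERK read by AlphaScreen SureFire after lysis.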
Potency is the fitted concentration of half-maximal effect.

| SMILES | Potency | activity, negative = inhibition |
| --- | --- | --- |
| COc1cccc(Cn2c(=O)cnc3cncnc32)c1 | inactive | – |
| C=CC(=O)OCCOCCOCCOCCOC(=O)C=C | inactive | – |
| CC1(C)SC2C(NC(=O)COc3ccccc3)C(=O)N2C1C(=O)O (stereo unspecified) | inactive | – |
| Cc1ccc(-n2ncc3c(N4CCN(c5ccc(F)cc5)CC4)ncnc32)c(C)c1 | inactive | – |
| Cc1nc2nc(SCC(=O)NCc3ccco3)nn2c(C)c1Cc1ccccc1 | inactive | – |
| C=CCn1c(SCC(=O)Nc2nc3ccccc3s2)nnc1-c1ccccc1O | 15.8 µM (active) | – |
| CCC(CCC(C)C1CCC2C3CC=C4CC(O)CC[C@@]4(C)C3CC[C@@]12C)C(C)C (stereo partly specified) | inactive | – |
| S=c1c2[nH]cnc2ncn1CCSc1ncnc2nc[nH]c12 | – | -0.588% [at 11.5 µM] (inactive) |
| Cc1ccc(S(=O)(=O)Nc2ccc3ncccc3c2)cc1 | inactive | – |
| O=C(O)c1nn(-c2ccc(Cl)cc2)c2c1C(=O)c1ccccc1C2=O | – | -10.9% [at 11.5 µM] (inactive) |
| COc1ccc(-c2nc3cnc(N(C)C)nc3n(Cc3cccs3)c2=O)cc1 | inactive | – |
| COc1ncc2nc(-c3ccc(Cl)cc3)c(=O)n(C)c2n1 | inactive | – |
| CCC(C)(C)N=C(NC#N)Nc1cccnc1 | inactive | – |
| O=C(O)C(O)[C@@](O)(Cc1ccc(O)cc1)C(=O)O (stereo partly specified) | inactive | – |
| COC1C[C@@H](O[C@@H]2C(C)C(=O)OC(C)C(C)C(O)C(C)C(=O)[C@@]3(CO3)CC(C)C(OC3OC(C)CC(N(C)C)C3O)C2C)OC(C)[C@@H]1O (stereo partly specified) | inactive | – |
| Nc1ncn(C2OC(CO)C(O)C2O)c(=O)n1 (stereo unspecified) | inactive | – |
| Oc1cc(O)c2c(c1)OC(c1ccc(O)c(O)c1)C(O)C2 (stereo unspecified) | inactive | – |
| Oc1ccc(O)c2c(O)cccc12 | inactive | – |
| CC1(C)SC2c3ccccc3C(=O)N2[C@@H]1C(=O)NCc1ccco1 (stereo partly specified) | inactive | – |
| Cc1ccnc(-n2sc3ccccc3c2=O)n1 | 39.8 µM (active) | – |
| CC1=C(/C=C/C(C)=C/C=C/C(C)=C/C=C/C=C(C)/C=C/C=C(C)/C=C/C2=C(C)CCCC2(C)C)C(C)(C)CCC1 | inactive | – |
| O=C(CSc1nnc(-c2cccnc2)n1Cc1ccco1)c1ccc(Cl)c(Cl)c1 | inactive | – |
| COc1ccc(-c2nn3c(-c4ccccc4)nnc3s2)cc1OC | 7.94 µM (active) | – |
| COc1ccc2[nH]cc(CCNc3nc(-c4cccc(NS(C)(=O)=O)c4)nc4ccccc34)c2c1 | inactive | – |

| SMILES | Potency | activity, negative = inhibition |
| --- | --- | --- |
| CCCN1[C@H](C(=O)OC)C[C@@]2(O)[C@@H](O)[C@@H](O)[C@@H](O)C[C@@H]12 | inactive | – |
| CCCOC(=O)C1=C(C)NC2=C(C(=O)C(C(=O)OC)C(C)C2)C1c1ccc(N(C)C)cc1 (stereo unspecified) | inactive | – |
| O=C(O)C1CCN(c2ncnc3ccc(-c4ccccc4C(F)(F)F)cc23)CC1 | inactive | – |
| C=CC(=C)CCC=C(C)C | inactive | – |
| COc1ccccc1NC(=O)C1=C(C)NC2=C(C(=O)CCC2)C1c1ccc(C)o1 (stereo unspecified) | inactive | – |
| C#CCCCCCCCCCCCCCCCC(=O)O | inactive | – |
| O=C(CCc1ccccc1)Nc1cccc(-c2nnc(-c3ccco3)o2)c1 | 25.1 µM (active) | – |
| O=C(O)CS(=O)c1ccc2c3c(cccc13)C(=O)c1ccccc1-2 (stereo unspecified) | – | 22.7% [at 11.5 µM] (inactive) |
| COC(=O)CC1C(C)(C)C(OC(C)=O)C2CC3=C4CC(=O)OC(c5ccoc5)[C@]4(C)CCC3[C@@]1(C)C2=O (stereo partly specified) | inactive | – |
| Cc1c(O)cc(O)c2c(=O)c(-c3ccc(O)cc3)coc12 | inactive | – |
| NCCCNCCCCN(CCCN)/[N+]([O-])=N/O | inactive | – |
| Cc1cccc(CNc2cc(-c3ccccc3Cl)ncn2)c1 | inactive | – |
| COc1cccc(-c2nc(Nc3ccncc3)c3ccccc3n2)c1 | 15.8 µM (active) | – |
| COc1ccccc1N1CCN(CCN2C(=O)c3ccccc3C(C)(C)C2=O)CC1 | inactive | – |
| COc1ccccc1CNc1cc(-c2ccccc2CN(C)C)ncn1 | inactive | – |
| Cc1cc(/C=N/n2cnnc2)c(C)n1-c1ccc2ncccc2c1 | 15.8 µM (active) | – |
| C[C@@H]1O[C@@H](OC[C@H]2O[C@@H](Oc3c(-c4cccc(O)c4O)oc4cc(O)cc(O)c4c3=O)[C@H](O)[C@@H](O)[C@@H]2O)[C@H](O)[C@H](O)[C@H]1O | inactive | – |
| O=C(CSc1nnc(-c2cnccn2)n1Cc1ccco1)c1ccc(Cl)c(Cl)c1 | inactive | – |
| COc1ccc2c3c1OC1CC(O)C=C[C@@]31CCN(C)C2 (stereo partly specified) | inactive | – |
| Nc1nc2nc(Cl)[nH]c2c(=O)[nH]1 | inactive | – |
| CN(C)/C=N/c1cc(=O)n(C)c(=O)n1CC1CC1 | inactive | – |
| Fc1cccc(/C=N\N=C/c2cccc(F)c2)c1 | inactive | – |
| CC1O[C@@H](Oc2c(-c3ccc(O)c(O)c3)oc3cc(O)cc(O)c3c2=O)C(O)C(O)C1O (stereo partly specified) | inactive | – |
| CC1OC(OCC2OC(Oc3c(-c4ccc(O)c(O)c4)oc4cc(O)cc(O)c4c3=O)C(O)C(O)C2O)[C@@H](O)C(O)C1O (stereo partly specified) | inactive | – |

| SMILES | Potency | activity, negative = inhibition |
| --- | --- | --- |
| CC(C)(O)CCC(O)[C@@](C)(O)C1CC[C@]2(O)C3=CC(=O)C4CC(O)C(O)C[C@]4(C)C3CC[C@]12C (stereo partly specified) | inactive | – |
| CCN1CCCC1CNc1ncnc2c1[nH]c1ccc(F)cc12 (stereo unspecified) | inactive | – |
| O=C(Nc1c[nH]c(=O)[nH]c1=O)Oc1ccccc1 | – | -1.65% [at 11.5 µM] (inactive) |
| CC(C)=CCC/C(C)=C/CC/C(C)=C/CC/C(C)=C/CO | inactive | – |
| CCCCCCCCCCCC(=O)O[C@H](CC(=O)O)C[N+](C)(C)C | inactive | – |
| N#Cc1ccccc1-c1ccc2ncnc(NCc3cccnc3)c2c1 | inactive | – |
| Cc1ccc2nc(CC(=O)c3ccc4ccccc4c3)c(=O)[nH]c2c1 | – | 3.17% [at 11.5 µM] (inactive) |
| O=C(c1ccco1)N1CCN(c2cccc(Cl)c2)CC1 | inactive | – |
| CCC[C@@H]1C[C@@]1(CCC)[C@@H](NC(=O)c1ccccc1)c1ccc(C(=O)OC)cc1 | inactive | – |
| COCc1[nH]nc2c1C(C1C=CCCC1)C(C#N)=C(N)O2 (stereo unspecified) | inactive | – |
| O=C(c1ccco1)N1CCN(C(=O)C2CC(c3ccc(F)cc3)=NO2)CC1 (stereo unspecified) | inactive | – |
| O=C(NCCN1CCOCC1)c1ccc2c(c1)ncn2C1CCCC1 | 25.1 µM (active) | – |
| CC(=O)OCC(=O)[C@@]1(O)CCC2C3CCC4=CC(=O)CC[C@]4(C)C3C(=O)C[C@]21C (stereo partly specified) | inactive | – |
| O=c1c(CCc2ccccc2)nc2cnc(N3CCNCC3)nc2n1Cc1cccs1 | inactive | – |
| CCCn1c(-c2ccc(F)cc2)nc2c(NC3CCN(Cc4ccccc4)C3)nc(C)nc21 (stereo unspecified) | inactive | – |
| Fc1ccc(Br)cc1/C=N/n1cnnc1 | inactive | – |
| CC(C)NC[C@H](O)c1ccc2ccccc2c1 | inactive | – |
| COC(=O)[C@H]1[C@H]2C[C@H]3c4[nH]c5ccccc5c4CCN3C[C@@H]2CC[C@@H]1O | inactive | – |
| C=CC(=O)c1ccc2ccccc2c1 | 10 µM (active) | – |
| COC(=O)NC(c1ccccc1)[C@]1(C(C)=O)CCCC1=O (stereo partly specified) | – | -3.18% [at 11.5 µM] (inactive) |
| O=C(CSc1nnc(-c2cccs2)n1Cc1ccco1)c1ccc2c(c1)OCO2 | 31.6 µM (active) | – |
| CC1CC[C@@]23CCC4(C)[C@@]5(C)CCC6C(C)(C)C(O)CC[C@@]6(C)C5C=C[C@@]4(OC2=O)C3C1C (stereo partly specified) | inactive | – |
| Cc1ccc(S(=O)(=O)NC(=O)NN2C[C@H]3CCC[C@@H]3C2)cc1 | – | 19.3% [at 25.7 µM] (inactive) |
